DAX1 inh = DAX1 (NR0B1) inhibitors, primary screen, cell-based, HEK293, Gal4-DAX1, luciferase luminescence; Nuclear receptor subfamily 0 group B member 1 (Homo sapiens), P51843; HEK293 Gal4-DAX1 luciferase reporter; inhibition, % at 6.75 µM; 0.99% of 340,000 active; AID 504766, 2011;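 active = inhibition above the mean over all tested compounds plus 3 SD, cut at about 4.2% in these data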;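 also: 0% = DAX1-transfected cells with DMSO and 100% = empty-vector control cells with DMSO; inhibition shows as a rise in luminescence from relieved DAX1 repression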
Target sequence (P51843 207-470 limits assumed): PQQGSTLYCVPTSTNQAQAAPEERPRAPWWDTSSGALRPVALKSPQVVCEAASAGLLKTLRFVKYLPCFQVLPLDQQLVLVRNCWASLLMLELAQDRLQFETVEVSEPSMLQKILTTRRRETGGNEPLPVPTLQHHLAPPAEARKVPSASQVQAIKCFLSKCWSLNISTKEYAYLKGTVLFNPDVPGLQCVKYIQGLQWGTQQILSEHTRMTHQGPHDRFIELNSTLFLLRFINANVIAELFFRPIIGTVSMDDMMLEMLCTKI
HSF1 inh = HSF1 inhibitors in luciferase reporter cells, primary screen, cell-based, NIH3T3, luminescence; AID 2098, 2009; 0.77% of 300,000 active; activity change, negative = inhibition, % at 7.5 µM (by protocol); NIH3T3-HGL HSE-luciferase, MG132-induced, luminescence 8 h; stronger effect = lower value;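 active = more than half of replicate wells show activity change below -50%, luminescence cut by over half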;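 also: luciferase reports HSF-1 transcriptional activity via heat shock element; 0% = median of DMSO wells and -100% = zero luminescence signal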
AHR act = AHR activators, primary screen, cell-based, luminescence, luciferase reporter, human. AHR-responsive luciferase reporter cells. activation, % at 5 µM. 2.5% of 320,000 active; in the data active = activation above about 47%;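 also: 0% = vehicle wells and 100% = reference agonist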
HSF-1 act = HSF-1 activators, primary screen, NIH3T3-HGL cells, MG132 stress, luminescence, single point. NIH3T3-HGL HSF-1 luciferase reporter, 8 h; 100% = twice DMSO control signal. activation, % at 9 µM. 1.7% of 300,000 active;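 active = mean replicate activation of at least 50% with a set share of replicates each reaching 50%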;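 also: 0% = median of the neutral control wells and 100% = twice that signal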
GAA850 FXN act = FXN promoter activators, primary screen, cell-based, luciferase luminescence, HEK293 lucGAA850; activation, % at 6 µM; HEK293 lucGAA850 FXN promoter luciferase reporter, 24 h; percent of 10 µM SAHA response; 0.56% of 360,000 active; AID 540364, 2011;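 active = activation above the average of all compounds screened plus 3 SD, cutoff fixed separately per campaign, cut at about 7.5% in these data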;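 also: 0% = DMSO wells and 100% = 10 µM SAHA wells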
* marks the source's active call; other numbers are inactive results; nt = no result shown. The list is not random: actives were taken first. Their share in the collection is about 5.4%.

SMILES | DAX1 inh | HSF1 inh | AHR act | HSF-1 act | GAA850 FXN act
CC(=O)Nc1ccc(Cc2ccncc2)cc1 | 0 | -69* | 5 | -76 | -2
CS(=O)(=O)Oc1ccc2c(c1)O/C(=C\c1cccc([N+](=O)[O-])c1)C2=O | 0 | 6 | nt | 7 | 1
CC(=O)c1cccc(NC(=S)NC(=O)c2ccc(Cl)cc2)c1 | 2 | 6 | 16 | 41 | 5
Cc1ccc(N=Nc2[nH]c3ccccc3c2O)cc1 | 3 | nt | 77* | nt | 2
O=C(Cc1c(F)cccc1Cl)Nc1nc2ccccc2s1 | 1 | 35 | 11 | 62* | 1
CC1C(=O)N(Cc2cn(CCC3OCCCO3)nn2)CCS(=O)(=O)N1Cc1ccc(-c2ccncc2)cc1 (centres undefined) | 3 | nt | nt | nt | 1
CCCNC(=O)c1ccc2c(=O)c(O)c(-c3cccc(Br)c3)[nH]c2c1 | 0 | -52* | 19 | -61 | -6
CCc1nnc(NC(=O)c2nc(S(=O)(=O)Cc3ccccc3)ncc2Cl)s1 | 4 | -18 | 2 | -36 | -10
CC(C)c1ccc(NC(=O)c2ccc3snnc3c2)cc1 | 1 | 22 | 14 | 22 | 6
Cc1ccc(-c2cc(C(=O)Nc3ccc4c(c3)OCCO4)c3ccccc3n2)cc1 | 0 | -15 | 2 | -22 | -3
Cc1ccc(Cn2ncc3c(N4CCN(C)CC4)ncnc32)cc1 | 0 | -75* | 4 | -81 | -1
CCc1ccc(NC(=O)c2ccccc2Br)cc1 | 5.9* | 51 | 10 | 36 | 6
S=c1nc(-c2ccc(Br)cc2)[nH]c2ccccc12 | 1 | 4 | 39 | 2 | 2
Cc1cc(C)cc(OCc2ccc(C(=O)NN)o2)c1 | -1 | 0 | 79* | 7 | 0
S=c1nc(-c2ccccc2)[nH]c2ccccc12 | 0 | 8 | 57* | 6 | 2
Cc1cc(NC(C)c2ccccc2)n2ncc(-c3ccccc3)c2n1 (centres undefined) | 4.7* | 16 | 7 | 11 | 5
Cc1ccc(S(=O)(=O)N(C)Cc2ccc(C(=O)N/N=C/c3ccc(OC(F)F)cc3)cc2)cc1 | 6.2* | 0 | 9 | 7 | -4
CCOC(=O)CSc1ccc(C(=O)NCCCN2CCOCC2)cc1[N+](=O)[O-] | -1 | -69* | -1 | -75 | 2
O=C1NC(=O)/C(=C\c2ccc(OCc3cccc(C(=O)O)c3)c(Cl)c2)N1 | -3 | -55* | 6 | -65 | 7
CCCCOC(=O)Cn1c(=N)n(CCN2CCOCC2)c2ccccc21 | 1 | 4 | 0 | 15 | 1
c1ccc(-c2cc3c(nn2)CCc2nonc2-3)cc1 | 1 | 6 | 57* | 5 | 2
COc1ccc(NC(=O)CSc2ccc3nnc(-c4cccnc4)n3n2)cc1 | 1 | -7 | 3 | 8 | 1
CC(=O)Nc1nnc(-c2ccco2)o1 | 0 | -5 | 1 | 3 | 1
COC(=O)c1ccccc1NC1=C/C(=N\S(=O)(=O)c2ccc(C(=O)O)cc2)c2ccccc2C1=O | 0 | -1 | 62* | -4 | 3
CC1=NN=C(c2ccccc2)C(c2c[nH]c3ccccc23)N1O (centres undefined) | -1 | 5 | 68* | 18 | 0
SMILES | DAX1 inh | HSF1 inh | AHR act | HSF-1 act | GAA850 FXN act
CSc1ccc(-c2nc3cnccn3c2Nc2ccc3c(c2)OCO3)cc1 | 0 | 2 | 188* | 31 | 3
CC(C(=O)NC1CC(C)(C)NC(C)(C)C1)c1ccc([N+](=O)[O-])cc1 (centres undefined) | -1 | -59* | -2 | -62 | 0
Cc1ccc(C(=O)Cn2c(C(=O)O)cc3ccccc32)cc1 | 1 | -1 | 59* | -3 | 2
COc1cccc(C(=O)Nc2sc(C(C)C)cc2C(N)=O)c1OC | 0 | -79* | 24 | -84 | 0
C[C@H](NC(=O)c1ncn2c1C(=O)NC[C@H]2C)C(=O)OC(C)(C)C | 1 | nt | nt | nt | 1
N#C/C(=C\c1ccco1)c1nc2ccccc2s1 | 4 | 20 | 36 | 80* | 6
COc1ccc(NC(=O)CSc2nnc(C)n2N)cc1S(=O)(=O)N1CCCCC1 | 1 | nt | 0 | nt | 1
O=C(Nc1ccc(Cl)c(Cl)c1)Nc1ccon1 | 4 | 8 | 71* | 11 | -4
Nc1nonc1-n1nnc(C(=O)N/N=C/c2cccnc2)c1CSC1=NCCS1 | -1 | 50 | 7 | 96* | -1
COc1cccc(-c2noc(-c3ccoc3C)n2)c1 | 3 | -5 | 69* | 39 | 6
CCOC(=O)C[C@H]1c2cc(F)ccc2S(=O)(=O)N1c1cccc(OC)c1 | 2 | 7 | 7 | 14 | 0
Cc1ccnc2nc(C(=O)Nc3nc(-c4ccccn4)cs3)nn12 | 8.3* | -7 | 4 | 7 | 1
O=C(Nc1ccc(F)cc1)c1nc[nH]c1C(=O)Nc1ccccc1[N+](=O)[O-] | -1 | -4 | 5 | -12 | 1
O=C(CC1Nc2ccccc2NC1=O)NCc1cccnc1 (centres undefined) | 1 | -6 | 49* | 16 | 1
CC(C)[C@H](NC(=O)c1ccco1)C(=O)OCC(=O)Nc1ccc(F)cc1 | 0 | 5 | 0 | 7 | 2
Cc1cccc(C(=O)NCC(=O)N2CC(=O)Nc3ccccc32)c1 | -1 | -51* | 8 | -63 | 0
Cn1c(N)c(C(=O)COC(=O)c2ccccc2C(=O)c2ccc(Cl)cc2)c(=O)n(C)c1=O | -1 | nt | 0 | nt | -1
CCCn1c(N)c(C(=O)CSc2nc3ccccc3n2CCC#N)c(=O)n(C)c1=O | 1 | -7 | 53* | -7 | 1
CCCCC(=O)N(C)c1c(C)nc2ccc(C(=O)NCc3ccccc3OC)cn12 | nt | nt | nt | nt | 0
CCOC(=O)C(=O)Nc1ccc(OC)c(Cl)c1 | 1 | 3 | 21 | -2 | 0
CC(C)(C)c1ccc(CNc2ccc([N+](=O)[O-])cn2)cc1 | 0 | 10 | 4 | 17 | 5
COc1cc(NS(=O)(=O)c2ccc(C)cc2)c2ncccc2c1 | -3 | -81* | 9 | -83 | -17
Cn1c(NCc2ccco2)nc2ccccc21 | -1 | 0 | 7 | 26 | 4
O=C(O)c1ccc(N/N=C/c2ccc3c(c2)OCO3)cc1 | nt | -71* | -6 | -76 | -10
Cn1c(CNc2cccc(Cl)c2)nnc1SCC#N | -1 | 27 | 21 | 73* | -1
CCN(CC)C(=O)C1=C(C)N(Cc2ccc(F)cc2)C(=O)C(CC(=O)NCCN2CCOCC2)C1 (centres undefined) | 2 | nt | nt | nt | -2
Cc1nc2ccccn2c1C(=O)N/N=C/c1ccccc1 | 0 | 0 | 17 | 3 | 1
